Experimental data: PubChem BioAssay (NCATS)
Records with an inconclusive call do not appear. Activity calls are given as the source filed them. Unless noted, the call rests on the fitted dose curve; in most records, active means well fitted curve in the direction sought with a large enough effect; inconclusive means small, poorly fitted or top-dose-only effect, or another doubt; inactive means no such curve, though single readings can be large; an effect the other way counts as inactive or inconclusive.

Legend:
[1] = molecular target: Lysosomal acid glucosylceramidase (Homo sapiens) (UniProt P04062); experiment: Glucocerebrosidase-p2 (AID 348; in the data active means potency below about 10 µM; further: potency means the concentration at half of the fitted maximal effect); conditions: purified GBA, blue fluorogenic substrate, 40 min
Summary of the method: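 Normal human glucocerebrosidase (0.2 nM) with blue fluorogenic substrate (80 uM final) in citrate/phosphate pH 5.9 with 10mM sodium taurocholate, 0.01% tween-20; 40 min RT, NaOH/glycine stop; fluorescence Ex 365/Em 440; AC50 from a titration from 0.6 nM upwards.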

[2] = AP1 Signaling Pathway (AID 357; active means well fitted curve in either direction with a large enough effect, not every such curve was filed as active;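 further: ME-180 reporter cells stimulated with EGF at its EC50 level; on the % scale 0 is the no-effect control and ±100 the full control effect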); conditions: ME-180 (cervical carcinoma) AP-1-bla reporter, EGF-induced, beta-lactamase ratio, 5 h; at 7.69 µM (top of the series) unless noted
Summary of the method: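 Cells are seeded overnight, exposed to compound titrations and an EC50 level of EGF for 5 hours at 37 °C, then loaded with CCF4 dye for 2.5 hours. Beta-lactamase activity under the AP-1 element is read as a blue/green ratio.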

[3] = molecular target: Cytochrome P450 1A2 (Homo sapiens) (UniProt P05177); experiment: p450-cyp1a2 (AID 410; calls by dose curve; further: potency means the concentration at half of the fitted maximal effect;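 on activity change, negative = inhibition: -100% = full effect of reference inhibitor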)
Summary of the method: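 Luminescent demethylation readout: Luciferin-ME (100uM, equal to Km) turned over by 20nM CYP1A2 for 60 min at room temperature after NADPH regeneration addition, following 10 min compound preincubation. Normalization used 57 uM furafylline as full inhibition.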

[4] = NFAT Signaling Pathway (AID 444; active means well fitted curve in either direction with a large enough effect, not every such curve was filed as active;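 further: carbachol stimulus at about its EC50 of 1 µM final; on the % scale 0 is the no-effect control and ±100 the full control effect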); conditions: Jurkat NFAT-bla M1, carbachol, beta-lactamase ratio, 5 h; at 7.69 µM (top of the series) unless noted
Summary of the method: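 Jurkat cells carrying an NFAT-driven β-lactamase reporter and co-transfected muscarinic M1 receptor were treated with compound plus carbachol (1 uM final, an EC50 level) for 5 h at 37 °C. CCF4 loading followed for 1 h at RT; 460/530 nm ratio gave %activity.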

[5] = Stat Signaling Pathway (AID 446; active means well fitted curve in either direction with a large enough effect, not every such curve was filed as active;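 further: ME-180 cervical cancer cells given 40 pM IL-6 alongside compound; SIE-controlled beta-lactamase reporter measured as 460/530 nm FRET emission ratio; on the % scale 0 is the no-effect control and ±100 the full control effect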)
Summary of the method: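 Normalization used AC90 stimulation (300 pM IL-6) and AC90 inhibition (125 nM pan-JAK inhibitor at 40 pM IL-6). The underlying signal is SIE-driven beta-lactamase in ME-180 cells after 5 h IL-6 exposure with compound.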

[6] = molecular target: Glucocorticoid receptor (Homo sapiens) (UniProt P04150); experiment: GR-GFP Redistribution (AID 450;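 active means compounds whose dose series gives a full or clear partial fitted curve of increased nuclear translocation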; further: potency means the concentration at half of the fitted maximal effect); conditions: U2OS GR-GFP nuclear translocation, laser cytometry, 2 h
[7] = molecular target: Glucocorticoid receptor (Homo sapiens) (UniProt P04150); experiment: GR-EFC Redistribution (AID 451; calls by dose curve; further: potency means the concentration at half of the fitted maximal effect); conditions: CHO-K1 GR-EFC translocation, beta-gal luminescence, 2 h
Summary of the method: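 CHO-K1 cells stably expressing nuclear-localized β-gal enzyme acceptor and GR fused C-terminally to the enzyme donor fragment; ligand-driven nuclear translocation restores β-gal by complementation. Compounds titrated up to 46 uM final, 2 h at 37 °C; luminescence read.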

[8] = molecular target: Mitogen-activated protein kinase 10 (Mus musculus) (UniProt Q61831); experiment: JNK3 AlphaScreen Assay (AID 530; active means well fitted curve in either direction with a large enough effect, not every such curve was filed as active;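 further: kinase came from lysate of stimulated human HepG2 cells; signal reports phosphorylation of biotinylated GST-cJun 1-79 at Ser73 with 10 µM ATP; on the % scale 0 is the no-effect control and ±100 the full control effect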)
Summary of the method: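 Phosphorylation of biotinylated GST-cJun(1-79) at Ser73 is measured by AlphaScreen proximity luminescence. Enzyme is JNK3 in HepG2 lysates activated with interleukin-1beta and tumor necrosis factor alpha; ATP is 10 uM final.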

[9] = molecular target: Cytochrome P450 3A4 (Homo sapiens) (UniProt P08684); experiment: qHTS Assay for Inhibitors and Substrates of Cytochrome P450 3A4 (AID 884); further: nearly all actives have a fitted effect of over 50% in size; further: potency means the concentration at half of the fitted maximal effect
Summary of the method: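 Luminescent readout of luciferin produced by CYP3A4 (20 nM) dealkylation of Luciferin-PPXE, 25 uM (its KM). NADPH-driven reaction ran 60 min at RT after 10 min compound preincubation; data scaled to 57 uM ketoconazole as 100% inhibition.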

[10] = molecular target: Cytochrome P450 3A4 (Homo sapiens) (UniProt P08684); experiment: qHTS Assay for Activators of Cytochrome P450 3A4 (AID 885); further: nearly all actives have a fitted effect of over 65% in size
Summary of the method: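 Human CYP3A4 dealkylates Luciferin-PPXE to luciferin, which luciferase detection converts to light. Substrate was at its KM (25uM), buffer 200mM KPO4, reaction 60 min at RT.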

[11] = molecular target: Cytochrome P450 2C19 (Homo sapiens) (UniProt P33261); experiment: qHTS Assay for Inhibitors and Substrates of Cytochrome P450 2C19 (AID 899); further: potency means the concentration at half of the fitted maximal effect; nearly all actives have a fitted effect of over 60% in size
Summary of the method: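 NADPH-dependent conversion of Luciferin-H EGE (10uM, at KM) by 5nM enzyme in 50mM KPO4, 60 min at 37C following 10 min compound preincubation. Stopped with luciferin detection buffer; luminescence read after 20 min.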

[12] = molecular target: Dual specificity protein kinase CLK4 (Homo sapiens) (UniProt Q9HAZ1); experiment: qHTS Assay for Inhibitors of CDC-like Kinase 4 (Kinase-Glo Assay) (AID 1770); further: nearly all actives have a fitted effect of over 65% in size; further: potency means the concentration at half of the fitted maximal effect
Summary of the method: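 Recombinant human Clk4 (25 nM) phosphorylated RS repeat peptide (100 uM) with 1 uM ATP in Tris pH 7.5/MgCl2/EGTA/DTT/Triton buffer for 4.5 h at room temperature. Residual ATP was quantified by Kinase-Glo luciferase luminescence.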

[13] = molecular target: Dual specificity protein kinase CLK4 (Homo sapiens) (UniProt Q9HAZ1); experiment: qHTS Assay for Inhibitors of CDC-like Kinase 4 (ADP-Glo Assay) (AID 1771); further: nearly all actives have a fitted effect of over 70% in size; further: potency means the concentration at half of the fitted maximal effect
Summary of the method: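 ADP production was read by ADP-Glo luminescence after residual ATP depletion, following 1 h room-temperature reaction of 25 nM Clk4, 1 uM ATP and 100 uM RS peptide with MgCl2, EGTA, DTT and Triton X-100.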

[14] = molecular target: Dual specificity protein kinase CLK4 (Homo sapiens) (UniProt Q9HAZ1); experiment: qHTS Assay for Inhibitors of CDC-like Kinase 4 (ADP-FP Assay) (AID 1795); further: nearly all actives have a fitted effect of over 60% in size; further: potency means the concentration at half of the fitted maximal effect
Summary of the method: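 Recombinant human Clk4 (6.25 nM) phosphorylated RS repeat peptide (100 uM) with 1 uM ATP in Tris pH 7.5/MgCl2/EGTA/DTT/Triton buffer for one hour. ADP was quantified by Transcreener competitive fluorescence polarization against an ADP calibration curve.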

[15] = molecular target: Ubiquitin carboxyl-terminal hydrolase 1 (Homo sapiens) (UniProt O94782); experiment: Inhibitors of USP1/UAF1: Pilot qHTS (AID 504865);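 further: rhodamine fluorescence freed from ubiquitin-rhodamine substrate followed over time; top concentration of the series differs between compounds; on the % scale 0 is the no-effect control and ±100 the full control effect; nearly all actives have a fitted effect of over 35% in size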
Summary of the method: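 USP1/UAF1 complex (1nM) preincubated with compound 15 min at room temperature, then Ub-Rho substrate (150nM final) added. Fluorescence read kinetically at 480/540 nm, 6 reads every 60 seconds. Buffer: 50mM HEPES pH 7.8, 0.5mM EDTA, 0.1 mg/ml BSA, 1mM TCEP, 0.01% Tween-20.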

[16] = molecular target: 3',5'-cyclic-AMP phosphodiesterase 4B (Homo sapiens) (UniProt Q07343); experiment: qHTS Assay for Inhibitors of PDE-IV (AID 607; active means well fitted activation curve with a large enough effect in the main read-out, with a control signal flat, not every such curve was filed as active; further: % of control where 0% means no effect)
Summary of the method: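 HEK293 ACTOne cells with CNG channel (1000/well), endogenous PDE4; membrane potential dye, compounds up to 22.9 uM final. Fluorescence Ex 535/Em 590; RO 20-1724 (100 uM final) as reference.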

[17] = NCATS anti-infectives library activity on HEK293 viability as a counter-qHTS vs the C. elegans viability qHTS (AID 1745854); further: on the % scale 0 is the no-effect control and ±100 the full control effect
Summary of the method: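 Cytotoxicity counter-screen to a worm viability qHTS: CellTiter-Glo luminescence read 10 min after reagent addition. Compounds (final up to 41.7 uM, a 1:5 dilution series) incubated 24 hr at 37C with 1,500 HEK293 cells per well; digitonin control.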

[18] = molecular target: Phospholipid hydroperoxide glutathione peroxidase GPX4 (Homo sapiens) (UniProt P36969); experiment: Primary qHTS Assay for Inhibitors of Recombinant Selenoprotein Glutathione Peroxidase 4 (GPX4) (AID 1845192); further: potency means the concentration at half of the fitted maximal effect; nearly all actives have a fitted effect of over 65% in size
Summary of the method: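 qHTS, GR-coupled: GPX4 200 nM + cpd 30 min RT → GSH 1 mM, NADPH 0.5 mM, GR 100 nM → CHP 0.5 mM start; fluor 340/450 at t0 and t15 min; no-enzyme wells as control.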

[19] = molecular target: Cytochrome P450 2D6 (Homo sapiens) (UniProt P10635); experiment: qHTS Assay for Inhibitors and Substrates of Cytochrome P450 2D6 (AID 891); further: potency means the concentration at half of the fitted maximal effect; nearly all actives have a fitted effect of over 60% in size
Summary of the method: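 Luminescent read-out of luciferin formed by 5 nM human CYP2D6 demethylating 30 uM Luciferin-ME EGE (Km level) over 60 min at room temperature after NADPH regeneration addition. Data normalized to full inhibition by 1.43 uM quinidine.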

[20] = Confirmation and Secondary Assay for Modulators of Hemoglobin Beta Chain Splicing at IVS2 654 locus (AID 910);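 further: per-well total GFP intensity by laser scanning cytometry after 2-day treatment; % of control where 0% means no effect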
Summary of the method: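 HeLa cells stably carrying EGFP interrupted by mutant beta-globin IVS2-654 intron (CMV-driven) were treated with compound for 2 days at 37C; corrected splicing was scored as total peak GFP intensity per well (488 nm excitation, 500-520 nm emission).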

[21] = Confirmation and Secondary Assay for Modulators of Hemoglobin Beta Chain Splicing at IVS2 705 locus (AID 930);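 further: HeLa cells stably expressing the EGFP-705 splicing reporter; % of control where 0% means no effect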
Summary of the method: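 HeLa cells stably carrying EGFP interrupted by mutant beta-globin IVS2-705 intron (CMV-driven) were seeded at 500 cells/well, treated next day with compound for 2 days at 37C; corrected splicing restores EGFP, read as total peak GFP intensity per well.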

[22] = NCATS anti-infectives library activity on the primary C. elegans qHTS viability assay (AID 1745855; calls by dose curve)
Summary of the method: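 GFP read-out by 488 nm laser cytometry at day 0, 3 and 7, gated on object perimeter, area and peak intensity, scored viability of PE254-GFP-FLuc worms exposed to compound in S medium with bacterial capsules at 21 °C.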

Sequence of Cytochrome P450 3A4 (Homo sapiens) (P08684 whole entry, looked up): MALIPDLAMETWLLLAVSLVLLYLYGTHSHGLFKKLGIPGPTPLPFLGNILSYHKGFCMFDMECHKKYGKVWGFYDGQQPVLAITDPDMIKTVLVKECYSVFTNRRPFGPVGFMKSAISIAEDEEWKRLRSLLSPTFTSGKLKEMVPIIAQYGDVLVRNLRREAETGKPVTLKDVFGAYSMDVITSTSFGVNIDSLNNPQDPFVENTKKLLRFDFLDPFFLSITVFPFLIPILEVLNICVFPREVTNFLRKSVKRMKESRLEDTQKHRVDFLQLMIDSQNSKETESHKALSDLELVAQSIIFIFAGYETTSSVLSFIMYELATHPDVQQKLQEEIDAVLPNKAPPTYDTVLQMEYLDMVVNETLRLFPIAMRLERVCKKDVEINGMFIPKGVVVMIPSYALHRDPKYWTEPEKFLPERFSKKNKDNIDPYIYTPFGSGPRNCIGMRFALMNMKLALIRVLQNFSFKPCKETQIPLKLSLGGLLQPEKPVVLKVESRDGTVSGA
Sequence of Dual specificity protein kinase CLK4 (Homo sapiens) (Q9HAZ1 whole entry, looked up): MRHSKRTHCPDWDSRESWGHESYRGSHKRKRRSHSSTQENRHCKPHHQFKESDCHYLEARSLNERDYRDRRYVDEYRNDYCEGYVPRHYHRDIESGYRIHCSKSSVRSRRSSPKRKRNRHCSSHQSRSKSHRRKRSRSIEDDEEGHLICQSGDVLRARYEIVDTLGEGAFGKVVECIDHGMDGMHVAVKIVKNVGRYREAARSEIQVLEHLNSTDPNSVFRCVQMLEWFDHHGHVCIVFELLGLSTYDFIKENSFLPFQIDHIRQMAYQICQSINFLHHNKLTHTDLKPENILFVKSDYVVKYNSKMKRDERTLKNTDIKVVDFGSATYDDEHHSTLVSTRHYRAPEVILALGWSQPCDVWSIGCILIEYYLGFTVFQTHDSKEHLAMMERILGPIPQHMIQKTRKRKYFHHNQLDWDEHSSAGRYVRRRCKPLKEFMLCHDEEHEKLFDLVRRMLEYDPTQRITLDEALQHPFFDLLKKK
Sequence of Lysosomal acid glucosylceramidase (Homo sapiens) (P04062 whole entry, looked up): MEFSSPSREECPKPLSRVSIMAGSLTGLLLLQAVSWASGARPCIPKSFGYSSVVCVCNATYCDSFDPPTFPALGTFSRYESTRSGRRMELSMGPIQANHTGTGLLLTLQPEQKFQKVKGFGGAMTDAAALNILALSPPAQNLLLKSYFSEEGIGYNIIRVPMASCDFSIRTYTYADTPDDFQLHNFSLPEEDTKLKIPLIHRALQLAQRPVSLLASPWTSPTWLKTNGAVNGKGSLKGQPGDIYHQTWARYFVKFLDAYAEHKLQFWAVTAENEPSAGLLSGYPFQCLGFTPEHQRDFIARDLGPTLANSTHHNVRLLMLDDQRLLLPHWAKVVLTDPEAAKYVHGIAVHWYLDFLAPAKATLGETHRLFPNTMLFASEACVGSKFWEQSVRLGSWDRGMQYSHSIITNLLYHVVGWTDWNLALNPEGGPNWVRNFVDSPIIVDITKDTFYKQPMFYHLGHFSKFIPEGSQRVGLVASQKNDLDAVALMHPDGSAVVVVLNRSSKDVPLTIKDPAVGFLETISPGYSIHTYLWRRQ
Sequence of Glucocorticoid receptor (Homo sapiens) (P04150 whole entry, looked up, the tested form may be a part): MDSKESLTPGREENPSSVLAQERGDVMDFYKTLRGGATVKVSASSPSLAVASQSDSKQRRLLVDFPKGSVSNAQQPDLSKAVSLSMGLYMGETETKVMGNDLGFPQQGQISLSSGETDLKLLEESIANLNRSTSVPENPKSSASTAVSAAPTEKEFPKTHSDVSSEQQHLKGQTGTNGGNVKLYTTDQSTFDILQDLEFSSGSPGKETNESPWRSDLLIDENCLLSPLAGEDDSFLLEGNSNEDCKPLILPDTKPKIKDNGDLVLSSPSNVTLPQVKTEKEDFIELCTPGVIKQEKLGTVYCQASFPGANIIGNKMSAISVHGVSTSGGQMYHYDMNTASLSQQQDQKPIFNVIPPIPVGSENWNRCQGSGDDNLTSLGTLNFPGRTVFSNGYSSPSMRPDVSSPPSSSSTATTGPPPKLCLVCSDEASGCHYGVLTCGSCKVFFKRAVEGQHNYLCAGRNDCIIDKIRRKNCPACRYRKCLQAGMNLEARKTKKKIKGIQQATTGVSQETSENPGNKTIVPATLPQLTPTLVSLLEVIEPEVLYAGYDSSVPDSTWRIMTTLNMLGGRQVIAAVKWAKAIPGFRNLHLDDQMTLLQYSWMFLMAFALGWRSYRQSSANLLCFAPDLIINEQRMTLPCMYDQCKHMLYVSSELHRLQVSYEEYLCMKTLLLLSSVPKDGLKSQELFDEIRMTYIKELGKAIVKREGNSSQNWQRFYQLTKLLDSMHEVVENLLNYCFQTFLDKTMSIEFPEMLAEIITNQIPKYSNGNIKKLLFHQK
Sequence of Cytochrome P450 1A2 (Homo sapiens) (P05177 whole entry, looked up): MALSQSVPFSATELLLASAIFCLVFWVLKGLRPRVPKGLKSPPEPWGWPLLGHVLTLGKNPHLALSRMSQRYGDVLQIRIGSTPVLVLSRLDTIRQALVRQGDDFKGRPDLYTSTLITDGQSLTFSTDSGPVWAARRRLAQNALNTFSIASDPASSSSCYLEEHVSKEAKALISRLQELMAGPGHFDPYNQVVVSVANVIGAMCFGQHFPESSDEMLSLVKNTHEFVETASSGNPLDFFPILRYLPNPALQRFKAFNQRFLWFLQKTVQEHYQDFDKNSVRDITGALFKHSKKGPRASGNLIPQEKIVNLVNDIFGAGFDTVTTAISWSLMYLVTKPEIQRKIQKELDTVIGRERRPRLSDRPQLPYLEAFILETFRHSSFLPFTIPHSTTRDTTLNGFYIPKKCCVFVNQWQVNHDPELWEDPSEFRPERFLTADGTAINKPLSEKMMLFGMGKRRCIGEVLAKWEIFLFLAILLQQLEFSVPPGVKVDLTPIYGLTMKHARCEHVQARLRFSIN
Sequence of Cytochrome P450 2C19 (Homo sapiens) (P33261 whole entry, looked up): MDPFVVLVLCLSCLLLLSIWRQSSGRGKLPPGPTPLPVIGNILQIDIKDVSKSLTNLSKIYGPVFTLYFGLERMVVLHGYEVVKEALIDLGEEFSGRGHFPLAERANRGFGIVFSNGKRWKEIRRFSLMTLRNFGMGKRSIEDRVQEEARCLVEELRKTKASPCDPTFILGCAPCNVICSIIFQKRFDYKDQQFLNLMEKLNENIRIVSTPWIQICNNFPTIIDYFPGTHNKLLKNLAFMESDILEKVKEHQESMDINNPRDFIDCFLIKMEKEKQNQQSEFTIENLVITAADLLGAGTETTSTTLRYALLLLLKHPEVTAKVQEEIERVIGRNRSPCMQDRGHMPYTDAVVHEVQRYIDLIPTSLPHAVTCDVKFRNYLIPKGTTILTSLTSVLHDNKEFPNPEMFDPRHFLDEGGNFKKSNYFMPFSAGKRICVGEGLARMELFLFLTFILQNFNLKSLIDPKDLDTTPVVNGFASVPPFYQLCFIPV
Sequence of 3',5'-cyclic-AMP phosphodiesterase 4B (Homo sapiens) (Q07343 whole entry, looked up): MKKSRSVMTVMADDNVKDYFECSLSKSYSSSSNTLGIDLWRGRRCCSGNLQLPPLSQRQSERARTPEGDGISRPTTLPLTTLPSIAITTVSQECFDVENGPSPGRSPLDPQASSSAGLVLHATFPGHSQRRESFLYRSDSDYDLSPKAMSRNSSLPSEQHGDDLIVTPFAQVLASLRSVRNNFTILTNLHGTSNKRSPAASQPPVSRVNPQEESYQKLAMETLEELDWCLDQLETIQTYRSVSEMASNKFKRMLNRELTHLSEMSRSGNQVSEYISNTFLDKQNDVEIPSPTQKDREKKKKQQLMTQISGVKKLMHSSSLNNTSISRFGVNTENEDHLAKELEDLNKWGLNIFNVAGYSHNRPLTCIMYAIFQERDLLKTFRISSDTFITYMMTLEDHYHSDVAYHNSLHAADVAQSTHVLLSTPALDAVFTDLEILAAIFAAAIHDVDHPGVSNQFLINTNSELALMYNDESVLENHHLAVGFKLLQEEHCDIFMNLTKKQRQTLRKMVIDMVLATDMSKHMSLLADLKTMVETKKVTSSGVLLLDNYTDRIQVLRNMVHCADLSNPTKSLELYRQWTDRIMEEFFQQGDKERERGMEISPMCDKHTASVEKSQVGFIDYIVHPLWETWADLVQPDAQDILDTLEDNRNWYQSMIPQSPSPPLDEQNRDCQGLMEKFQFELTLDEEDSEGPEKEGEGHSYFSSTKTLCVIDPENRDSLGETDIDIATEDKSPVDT
Sequence of Ubiquitin carboxyl-terminal hydrolase 1 (Homo sapiens) (O94782 whole entry, looked up): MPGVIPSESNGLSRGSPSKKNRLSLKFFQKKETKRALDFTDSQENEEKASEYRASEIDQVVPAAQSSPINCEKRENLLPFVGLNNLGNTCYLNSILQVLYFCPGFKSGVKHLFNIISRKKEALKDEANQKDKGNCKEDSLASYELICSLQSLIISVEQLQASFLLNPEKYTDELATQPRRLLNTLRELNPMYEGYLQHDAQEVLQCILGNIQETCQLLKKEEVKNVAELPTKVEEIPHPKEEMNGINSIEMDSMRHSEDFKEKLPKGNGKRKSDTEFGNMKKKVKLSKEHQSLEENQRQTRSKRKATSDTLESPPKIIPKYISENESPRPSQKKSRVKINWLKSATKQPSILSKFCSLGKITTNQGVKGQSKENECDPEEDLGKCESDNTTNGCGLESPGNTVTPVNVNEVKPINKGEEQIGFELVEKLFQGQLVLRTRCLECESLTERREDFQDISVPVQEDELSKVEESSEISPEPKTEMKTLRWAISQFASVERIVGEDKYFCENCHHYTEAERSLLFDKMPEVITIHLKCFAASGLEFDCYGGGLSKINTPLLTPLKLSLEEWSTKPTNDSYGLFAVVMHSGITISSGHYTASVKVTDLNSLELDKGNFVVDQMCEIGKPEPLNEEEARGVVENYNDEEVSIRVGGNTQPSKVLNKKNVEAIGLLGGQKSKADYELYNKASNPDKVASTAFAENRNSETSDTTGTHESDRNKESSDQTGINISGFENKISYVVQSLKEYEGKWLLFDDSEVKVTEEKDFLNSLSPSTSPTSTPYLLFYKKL
Sequence of Phospholipid hydroperoxide glutathione peroxidase GPX4 (Homo sapiens) (P36969 whole entry, looked up): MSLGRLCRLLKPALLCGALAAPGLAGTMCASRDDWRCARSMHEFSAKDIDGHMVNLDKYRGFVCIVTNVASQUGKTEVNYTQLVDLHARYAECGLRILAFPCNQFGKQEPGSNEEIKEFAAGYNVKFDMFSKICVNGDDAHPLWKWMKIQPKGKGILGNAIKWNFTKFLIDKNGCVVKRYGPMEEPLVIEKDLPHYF

Clc1ccccc1-c1nc(-n2ccnc2)c2ccccc2n1
active: Potency [3] 0.158 µM | Potency [9] 0.501 µM | Potency [11] 7.94 µM | Potency [12] 1.26 µM | Potency [13] 2.24 µM | Potency [14] 1 µM
inactive: Potency [1] > 11.4 µM | activity change, negative = inhibition [2] -5.23% | activity change, negative = inhibition [4] -17.9% | outcome [5] | Potency [6] > 46 µM | Potency [7] > 46 µM | Potency [8] | outcome [10] | Potency [15]

N#CCCn1c(=O)c(-c2cccc(C#N)c2)nc2cnc(Oc3cccc(Cl)c3)nc21
inactive: Potency [1] > 11.4 µM | activity change, negative = inhibition [2] -14.2% | Potency [3] | activity change, negative = inhibition [4] -6.45% | outcome [5] | Potency [6] > 9.22 µM | Potency [7] > 46 µM | Potency [8] | Potency [16] | Potency [12] | Potency [13] | Potency [14]

C=C[C@@H]1C[C@]1(NC(=O)[C@@H]1C[C@@H]2CN1C(=O)[C@H](C(C)(C)C)NC(=O)O[C@@H]1C[C@H]1CCCCCc1nc3ccc(OC)cc3nc1O2)C(=O)NS(=O)(=O)C1CC1
active: Potency [18] 5.62 µM
inactive: Potency [17]

COc1ccccc1CNc1ncncc1-c1ccccc1C(F)(F)F
active: Potency [3] 15.8 µM | Potency [9] 0.0794 µM | Potency [19] 2 µM | Potency [11] 1.58 µM
inactive: Potency [1] > 11.4 µM | activity change, negative = inhibition [2] -7.72% | activity change, negative = inhibition [4] -21.7% | outcome [5] | Potency [7] > 46 µM | Potency [8] | Potency [16] | outcome [10] | Potency [12] | Potency [13] | Potency [14]

O=C1CC(c2ccccc2)Oc2ccccc21 (stereo not given)
inactive: Potency [9] | Potency [20] | Potency [21] | Potency [15] | Potency [17]

CCCCN(Cc1ccc(C(=O)NO)cc1)C(=O)Nc1ccccc1
inactive: Potency [22]
